Assay outcomes deposited in PubChem by National Center for Advancing Translational Sciences (NCATS).
TDP1 cell noCPT – qHTS for Inhibitors of human tyrosyl-DNA phosphodiesterase 1 (TDP1): qHTS in cells in absence of CPT. DT40 Tdp1-/- hTDP1 cells, no CPT, ATP luminescence, 48 h. Potency, µM (titrated, usually from 46.2 µM), inactives show at the highest dose activity change, negative = growth inhibition, actives largely listed as inhibitors. 420,000 compounds, 15% hits. AID 686978, 2013; note: potency is the fitted concentration of half-maximal effect; nearly all actives have a fitted effect of over 55% in size
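Chicken DT40 Tdp1-/- cells complemented with human TDP1, screened without camptothecin (DMSO vehicle only), 400 cells/well. Compounds pin-transferred, cells incubated at 37 °C for at least 48 hr. Growth read as ATP-dependent luminescence (CellTiter-Glo, 30 min at RT).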
IL-1B inflam inh – inhibitors of inflammasome signaling (IL-1 beta secretion); activity change, % at 57.5 µM; THP-1 LPS/ATP IL-1B secretion, AlphaLISA, 16 h; stronger effect = lower value; 360,000 compounds, 4.7% hits; AID 743279; in the data active = activity change below about -50%; inconclusive = mostly about -30% to -49%
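THP-1 cells pretreated 1 hr with compounds (up to 57.5 uM final), then stimulated with LPS (250 ng/mL final) plus ATP (1.25 mM final); secreted IL-1B measured by AlphaLISA after 16 hr, decreased signal indicating inhibition.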
HT1080-NT tox – kills 2HG-producing HT-1080-NT fibrosarcoma cells. HT-1080-NT fibrosarcoma viability, CellTiter-Glo ATP luminescence, 48 h. 360,000 compounds, 1.6% hits. Potency, µM (top dose mostly 46.1 µM), without a hit: at the top dose activity, negative = less viability, hits mostly cytotoxic;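 note: NT is the 2HG producing partner of a matched IDH1 knockdown line; potency is the fitted concentration of half-maximal effect; 0% = DMSO-treated cells and -100% = media-only wells without cells; nearly all actives have a fitted effect of over 55% in size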
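Fibrosarcoma NT cells, 750 per well in 5% FBS RPMI, were exposed to compound for 48 hours. Viability: CellTiter-Glo luminescence.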
ALOX12 inh – blocks human arachidonate 12S-lipoxygenase | P18054 | purified 12hLO, xylenol orange hydroperoxide absorbance | Potency, µM (top dose mostly 108 µM), inactives show top-dose activity change, negative = inhibition, hits mostly inhibitors | 580,000 compounds, 1.1% hits | AID 1671190; note: potency is the fitted concentration of half-maximal effect
Target sequence (P18054 whole entry, looked up): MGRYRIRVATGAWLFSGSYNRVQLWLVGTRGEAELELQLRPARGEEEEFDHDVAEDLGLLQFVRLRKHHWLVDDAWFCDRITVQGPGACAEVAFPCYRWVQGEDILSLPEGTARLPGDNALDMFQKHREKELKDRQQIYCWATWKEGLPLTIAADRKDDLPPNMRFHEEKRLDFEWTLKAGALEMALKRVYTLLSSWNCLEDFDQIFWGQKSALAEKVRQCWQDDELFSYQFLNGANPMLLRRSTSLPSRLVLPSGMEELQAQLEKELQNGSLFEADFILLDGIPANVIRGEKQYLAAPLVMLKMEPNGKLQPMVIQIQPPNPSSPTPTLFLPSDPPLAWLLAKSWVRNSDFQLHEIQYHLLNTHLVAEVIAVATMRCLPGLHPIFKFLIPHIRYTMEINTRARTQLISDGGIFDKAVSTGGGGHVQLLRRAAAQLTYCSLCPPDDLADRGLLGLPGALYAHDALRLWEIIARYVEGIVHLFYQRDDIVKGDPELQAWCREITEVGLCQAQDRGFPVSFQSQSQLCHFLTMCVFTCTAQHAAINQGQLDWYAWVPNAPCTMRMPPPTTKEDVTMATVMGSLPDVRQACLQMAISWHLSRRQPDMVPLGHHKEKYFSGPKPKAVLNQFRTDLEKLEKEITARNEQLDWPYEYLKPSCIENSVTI
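Hydroperoxide product was detected by ferrous iron/xylenol orange as the 573 to 405 nm absorbance ratio. Arachidonic acid at 40 uM (final) was turned over for 30 min at room temperature by 150 nM human 12hLO, pH 7.0 Hepes buffer, after 15 min compound preincubation.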
HT1080 IDH1KD tx – kills HT-1080 cells with IDH1 knockdown. 360,000 compounds, 2% hits. Potency, µM (top dose mostly 46.1 µM), without a hit: top-dose activity, negative = toxicity, actives largely listed as cytotoxic. AID 686971. HT-1080 IDH1 knockdown viability, ATP luminescence, 48 h;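 note: potency is the fitted concentration of half-maximal effect; 0% = DMSO wells and -100% = cell-free medium wells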
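IDH1KD HT-1080 cells, 750/well, RPMI + 5% FBS; compound pinned after 2 h settling; 48 h, 37 °C; CellTiter-Glo luminescence; % activity normalised to DMSO and no-cell wells; curves fitted, classed by r2 and efficacy.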
DT40 TDP1 CPT – DT40-hTDP1 cell growth loss with CPT | 420,000 compounds, 12% hits | chicken DT40 Tdp1-/-;hTDP1 cells + 20 nM CPT, ATP luminescence, 48 h | AID 686979 | Potency, µM (highest dose often 46.2 µM), for inactives: at the top dose activity change, negative = growth inhibition, hits mostly inhibitors; note: potency is the fitted concentration of half-maximal effect; nearly all actives have a fitted effect of over 55% in size
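Chicken DT40 Tdp1-/- cells stably complemented with human TDP1 were seeded at 400 cells/well in medium containing 20 nM camptothecin, exposed to pin-transferred compounds, and grown at 37 °C for at least 48 hr. Viability was read as ATP luminescence.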
Numbers without * were called inactive; ? = inconclusive; . = not tested or not shown; ! = not active in a repeat; [ ] = another dose, or the depositor's remark. Shown is part of a subset that was picked to be rich in hits. Unless noted, calls come from the whole dose curve; as a rule, active = well fitted curve in the direction sought with a large enough effect; inconclusive = small, poorly fitted or top-dose-only effect, or another doubt; inactive = no such curve, though single readings can be large; an effect the other way counts as inactive or inconclusive. Unless noted, % is set by controls: 0 for no effect and ±100 for the full control effect.

SMILES	TDP1 cell noCPT	IL-1B inflam inh	HT1080-NT tox	ALOX12 inh	HT1080 IDH1KD tx	DT40 TDP1 CPT
Cc1cc(C)c(NC(=O)CC2(C(=O)O)CCCCC2)c(C)c1	.	.	.	-23.1%	.	.
CCOc1ccc(/C=C/C(=O)Nc2sc3c(c2C(=O)OC)C(C(=O)OC)CC3)cc1 (stereo not drawn)	9.2µM*	.	.	-5.2%	.	9.2µM*
CC(C)c1ccc(NC(=O)CSc2nc(=O)[nH]c3c2CCCC3)cc1	20.6µM*	12.1	-6.5%	-5.8%	-10.3%	?
Cc1nn(Cc2ccc(Cl)cc2)c(C)c1NC(=O)c1noc2c1CCc1ccccc1-2	13µM*	0.0	-17.9%	?	-21.8%	13µM*
CCOc1cc(CNC(=O)c2ncoc2-c2cccc(Cl)c2)ccc1OC	.	.	.	8.2%	.	.
Cc1cc(C)c(NC(=O)CN2C(=O)c3cccnc3Sc3ccccc32)c(C)c1	-30.6%	.	.	0.9%	.	?
COC(=O)[C@@]1(Cc2ccc(OC)cc2)[C@@H]2C(=CC(=O)[C@H]2CC(=O)C(=O)N2CCCC2)CN1C(=O)c1ccccc1	16.4µM*	-76.0*	?	.	20.6µM*	?
Cc1ccc(C(=O)Nc2ccc(Cl)cn2)cc1	8.2µM*	24.3	15.8µM*	0.6%	10µM*	7.31µM*
O=C(CCOc1ccccc1)Nc1ccc(Cl)c(S(=O)(=O)N2CCOCC2)c1	?	-71.8*	4.6%	2.3%	-9.1%	?
COc1ccc(-c2n[nH]c3c2CC(=O)N(CCOc2ccccc2)C3)cn1	.	.	.	32.8%[176 µM]	.	.
O=C(Nc1ccc(Cl)cn1)c1ccc(Oc2ccccc2)cc1	?	-67.0*	-14.5%	8.5%	-2.7%	3.0%
CC(C)Oc1ccc(C(=O)CCN2CCCCC2)cc1	?	-29.8	-5.3%	-21.1%	1.0%	?
Cc1c(C(=O)NCc2coc(-c3cccs3)n2)cccc1[N+](=O)[O-]	.	.	.	-18.6%	.	.
OC[C@H]1O[C@H](c2nc(-c3nc(-c4cccc(-n5cccc5)c4)no3)cs2)C[C@@H]1O	?	-2.7	-17.0%	9.8%	?	?
CC(C)CC(=O)NCCc1ccsc1	.	.	.	14.5%	.	.
COC(=O)N/N=C/c1ccccc1OC(C)=O	.	.	.	3.3%	.	.
O=C(/C=C/c1ccc(Cl)cc1Cl)c1cc(Cl)ccc1O	.	.	.	-68.9%	.	.
CN(Cc1ccccc1)C(=O)C1CCCN(Cc2cccc(Cl)c2)C1 (stereo not drawn)	23.1µM*!	37.1	?	?	?	?
CCc1cccc(C)c1Nc1c(-c2cccs2)nc2ncccn12	16.4µM*	.	.	-17.9%	.	?
CCC1C(=O)n2nc(-c3ccccc3)cc2N=C1C (stereo not drawn)	10µM*	25.1	-11.0%	8.8%[57.4 µM]	-4.9%	8.2µM*
CC(=O)Nc1ccc(-c2ccnc3c2CC(C(=O)Nc2ccc4c(c2)OCO4)O3)cc1 (stereo not drawn)	8.2µM*	-24.4	?	-3.7%	14.6µM*	6.51µM*
O=C(NCCCN1CCC(Cc2ccccc2)CC1)c1ccc(CS(=O)c2ccccc2Cl)o1 (stereo not drawn)	20.6µM*	-23.1	?	?	-23.6%	23.1µM*
COc1ccc(NC(=O)C2(C)CCN2Cc2cccc(OC)c2OC)cc1OC (stereo not drawn)	16.4µM*	0.0	4.8%	3.5%	-0.7%	?
O=C(N/N=C/c1cccc([N+](=O)[O-])c1)C1COc2ccccc2O1 (stereo not drawn)	-16.3%	-2.6	-5.6%	-5.4%	-2.9%	23.8%
